For 28 compounds, viability (% of DMSO) and Potency results are on record in PubChem BioAssay (NCATS).

Records with an inconclusive call do not appear. Activity calls are given as the source filed them. The call rests on the fitted dose curve; in most records, active means well fitted cell-killing curve with a large enough effect; inconclusive means small, poorly fitted or top-dose-only effect, or effect the other way; inactive means no such curve, though single readings can be large or run the other way.
Potency means the concentration at half of the fitted maximal effect.

A short description of the test: Quantitative High-Throughput drug screen in 47 multiple myeloma cell lines against the NCATS MIPE library collection: Karpas417_ECACC cell viability assay (AID 1918961).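 On viability (% of DMSO): 100% = DMSO only wells and 0% = media only wells without cells.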 Conditions: Karpas417 myeloma viability, CellTiter-Glo ATP luminescence, 48 h; viability (% of DMSO): at 45.8 µM (top of the series). The gist of the method:
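qHTS of the MIPE 4.0 collection: 500 myeloma cells/well, 48 h drug exposure at 37C in 5% CO2, then CellTiter-Glo for 5 min at room temperature before luminescence reading.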
On the technique in general: In ATP-based viability assays light output follows the ATP content of the culture.
For `CSCC[C@@H](NC(=O)[C@@H](Cc1ccccc1)NC(=O)CNC(=O)CNC(=O)[C@@H](N)Cc1ccc(O)cc1)C(=O)O`, the viability (% of DMSO) is 132% (active). On to `COCC1(CO)C(=O)C2CCN1CC2` (stereo not drawn), for which the Potency is 3.72 µM (active).

Consider `CCNC(=O)C[C@@H]1N=C(c2ccc(Cl)cc2)c2cc(OC)ccc2-n2c(C)nnc21`, for which the Potency was 0.0132 µM (active).

As for `COc1cccc2c1[C@]13CCN(CC4CC4)[C@H](C2)[C@]1(OC)CCC(=O)C3`, the viability (% of DMSO) was 89.4% (active). For the compound `CN1CCN(c2ccc([N+](=O)[O-])c3no[n+]([O-])c23)CC1`, the Potency was 5.26 µM (active). On to `O=C1C=CC[C@@H]2[C@H]3CCCN4CCC[C@@H](CN12)[C@@H]34`, for which the Potency entry was “inactive”. As to `CCc1c(C(=O)C(N)=O)c2c(OCC(=O)O)cccc2n1Cc1ccccc1`, the Potency result is “inactive”. Consider `O=[N+]([O-])c1ncc[nH]1`, for which the Potency result is “inactive”. For `CC1=C(O)C(=O)C=C2C1=CC=C1[C@@]2(C)CC[C@@]2(C)[C@@H]3C[C@](C)(C(=O)O)CC[C@]3(C)CC[C@]12C`, the Potency is 0.743 µM (active).

`CC(C)N[C@@H]1CCn2c(=O)[nH]c3cccc(c32)[C@@H]1O`: the Potency was 1.05 µM (active). Turning to `COc1ccc2c(c1)CN(C)CC2c1ccc(Cl)c(Cl)c1` (stereo not drawn), the Potency was 14.8 µM (active).

`CC[C@@]1(O)C(=O)OCc2c1cc1n(c2=O)Cc2cc3ccccc3nc2-1`: the Potency was 0.296 µM (active). The same measure, in the same setting: under `C[C@@H]1CC[C@@]2(OC1)O[C@H]1C[C@H]3[C@@H]4CC=C5C[C@@H](O[C@@H]6O[C@H](CO)[C@@H](O[C@@H]7O[C@@H](C)[C@H](O)[C@@H](O)[C@@H]7O)[C@H](O)[C@@H]6O[C@@H]6O[C@@H](C)[C@H](O)[C@@H](O)[C@@H]6O)CC[C@]5(C)[C@@H]4CC[C@]3(C)[C@@H]1[C@H]2C` stands 1.05 µM (active); under `C1=C2CCCN[C@H]2[C@@H]2C[C@H]1[C@@H]1CCCCN1C2`, “inactive”. Still for that read-out and setting: under `Cc1c(C(=O)Nc2cccc(C(F)(F)F)c2)cc(-c2ccccc2)n1CCCN1CCOCC1` stands 7.43 µM (active); under `O=S(=O)(CC1CS1)c1ccc(Oc2ccccc2)cc1` (stereo not drawn), 9.35 µM (active); under `O=c1[nH]c2ccc(Cl)cc2c(N[C@@H]2CN3CCC2CC3)c1-c1nc2ccccc2[nH]1`, 0.332 µM (active).

As for `CCN1CCN(C(=O)Cc2ccc(Nc3ncc(F)c(Nc4ccc(C(=O)Nc5ccccc5Cl)cc4)n3)cc2)CC1`, the Potency is 2.96 µM (active). Same read-out and setting: under `COc1ccc(CC2NCCc3cc(OC)c(OC)cc32)cc1OC` (stereo not drawn) stands “inactive”. In the case of `CCOP(=O)(OCC)C(C)NC(=O)N(CCCl)N=O` (stereo not drawn), the Potency entry is “inactive”. Regarding `CCOC(=O)Nc1ccc(NCc2ccc(F)cc2)cc1N`, the Potency entry is “inactive”.

With `Cc1ccccc1-n1c(Cn2cnc3c(N)ncnc32)nc2cccc(C)c2c1=O`, the Potency was 0.132 µM (active). Same read-out and setting: under `NC1=NC(=O)N2CC12` (stereo not drawn) stands 1.66 µM (active).

Consider `CC(C)N(CCNC(=O)CN1CCCC1=O)C(C)C`, for which the Potency result is “inactive”. As for `CC(C)[C@]12O[C@@H]1[C@@H]1O[C@]13[C@]1(O[C@H]1C[C@@H]1C4=C(CC[C@@]13C)C(=O)OC4)[C@H]2O`, the Potency entry is “inactive”. Same read-out and setting: under `CCCCCC[C@H]1C(=O)O[C@H](C)[C@H](NC(=O)c2cccc(NC=O)c2O)C(=O)O[C@@H](C)[C@@H]1OC(=O)CC(C)C` stands 0.332 µM (active). `CN(C)[C@@H]1C(=O)C(C(N)=O)=C(O)[C@@]2(O)C(=O)C3=C(O)c4c(O)cccc4[C@@](C)(O)[C@H]3[C@H](O)[C@@H]12`: the Potency result was “inactive”. Still for that read-out and setting: under `CC(C)(O)C=CC(=O)[C@](C)(O)[C@H]1[C@H](O)C[C@]2(C)[C@@H]3CC=C4[C@@H](C=C(O)C(=O)C4(C)C)[C@]3(C)C(=O)C[C@@]12C` stands 0.0083 µM (active).
